Results reported in the OligoGym collection.

Target: JDP2
Assay: pooled miR-30 sensor sort-seq; sequence = guide strand
Details: shRNA
Note: reference of the scale not given here.

| Sequence | sensor-assay potency score (higher = more potent) |
| --- | --- |
| TTTCCTTCGCTCCTCTTCCTCA | -0.612 |
| TAAACATTCGGTGAGTATGTGC | -0.401 |
| TTTGGTTGCAACTCATGGCTTT | 0.0923 |
| TCTTCTTGTTCCGGCATCGGGC | -0.866 |
| TATCTGTTCATAACAAACAAAC | -1.71 |
| TATACTGTATCACATCGAGTGA | -0.648 |
| TTTATACTGTATCACATCGAGT | -0.987 |
| TTTCATTCTGAGTTCCATCCTC | 0.428 |
| TACTGTATCACATCGAGTGATT | -0.618 |
| TAGCTCACTTTTCACGGGCTGG | -0.699 |
| TTAGGAGTTACACACAACGGCC | -1.56 |
| ATAACAAACAAACCATAGCATA | -1.75 |

Target: JMJD1C
Assay: as above
Details: shRNA

| Sequence | sensor-assay potency score (higher = more potent) |
| --- | --- |
| TATCTTGTCAACATCTTTCCCA | 0.56 |
| TTTATCTCTAGAACTCTTCCTT | 0.72 |
| TTCAATTTTAAAACAACTGTTT | -0.691 |
| TTTACATTTATCTTGGAGGTTT | -0.435 |
| TATCTCTAGAACTCTTCCTTTC | -0.557 |
| ATCTATTCTAACTACTCCGTTT | -1.09 |
| TTAACTTGTTATCTGTGCCTAC | 0.548 |
| ATTGACAGAACTTATCACCTAT | 0.441 |
| TAGTCTTGAAGTCTTCTCCTGA | 0.704 |
